Data taken from PubChem BioAssay (EPA / NIEHS).
Calls of active or inactive are those of the source. How the source made its calls: active means hit-call score of the fitted dose curve at least 0.9, where 1 is the maximum; inactive means score below 0.9.

Assays:
Details in all cases: mRNA level, 48 h; actives raise or lower the signal
CYP3A5 (gene 1577) = test: LTEA_HepaRG_CYP3A5: Life Technologies and Expression Analysis (LTEA) Assay for CYP3A5 using HepaRG (AID 2283493)
Summary of the method: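 Human HepaRG hepatic cells receive 48 h chemical treatment at eight concentrations (half-log steps from 100 uM) in 0.5% DMSO. Expression of CYP3A5 is quantified by Fluidigm qRT-PCR and normalized to three reference genes.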

[1] = read-out: Fatty Acid-Binding Protein 1 (FABP1), FABP1 (gene 2168); test: LTEA_HepaRG_FABP1: Life Technologies and Expression Analysis (LTEA) Assay for Fatty Acid-Binding Protein 1 (FABP1) using HepaRG (AID 2283494)
Summary of the method: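 qRT-PCR readout of FABP1 transcript (normalized to three housekeeping genes) after 48 h chemical exposure of HepaRG cells; eight concentrations, half-log steps, max 100 uM, 0.5% DMSO vehicle; gain or loss fitted relative to DMSO baseline.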

[2] = read-out: Cytochrome P450 4A22 (Homo sapiens) (UniProt Q5TCH4); test: LTEA_HepaRG_CYP4A22: Life Technologies and Expression Analysis (LTEA) Assay for Cytochrome P450 4A22 (CYP4A22) using HepaRG (AID 2283495)
Summary of the method: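 Readout is CYP4A22 transcript induction or loss, quantified by qRT-PCR and normalized to ACTB, GAPDH and POLR2A. Human HepaRG cells receive test chemicals for 48 h at eight half-log concentrations from 100 uM in 0.5% DMSO.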

[3] = read-out: Cytochrome P450 7A1 (Homo sapiens) (UniProt P22680); test: LTEA_HepaRG_CYP7A1: Life Technologies and Expression Analysis (LTEA) Assay for Cytochrome P450 7A1 (CYP7A1) using HepaRG (AID 2283496)
Summary of the method: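 HepaRG, 48 h exposure, 8-pt half-log series from 100 uM, 0.5% DMSO vehicle, duplicates. Readout: TaqMan qRT-PCR mRNA vs three housekeeping genes; bidirectional curve fit against DMSO baseline.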

[4] = read-out: Glutathione S-Transferase (GSTA2), GSTA2 (gene 2939); test: LTEA_HepaRG_GSTA2: Life Technologies and Expression Analysis (LTEA) Assay for Glutathione S-Transferase (GSTA2) using HepaRG (AID 2283497)
Summary of the method: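 qRT-PCR readout of GSTA2 transcript, normalized to three housekeeping genes, fitted bidirectionally against 0.5% DMSO baseline. Differentiated HepaRG cells received compound for 48 h at 8 concentrations (top 100 uM, half-log steps).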

[5] = read-out: Glutamate-cysteine ligase catalytic (GCLC), GCLC (gene 2729); test: LTEA_HepaRG_GCLC: Life Technologies and Expression Analysis (LTEA) Assay for Glutamate-cysteine ligase catalytic (GCLC) using HepaRG (AID 2283498)
Summary of the method: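 HepaRG, 48 h exposure, 8-pt half-log series from 100 uM, 0.5% DMSO vehicle; TaqMan qRT-PCR for GCLC mRNA, housekeeping-normalized; bidirectional curve fit vs DMSO baseline.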

[6] = read-out: growth arrest and DNA damage 45 (GADD45G), GADD45G (gene 10912); test: LTEA_HepaRG_GADD45G: Life Technologies and Expression Analysis (LTEA) Assay for growth arrest and DNA damage 45 (GADD45G) using HepaRG (AID 2283499)
Summary of the method: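 Gain or loss of GADD45G mRNA, quantified by TaqMan qRT-PCR against three housekeeping genes, is fitted in both directions relative to 0.5% DMSO. Human HepaRG cultures receive test chemical for 48 h at up to 100 uM.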

[7] = read-out: Glutamate-cysteine ligase regulatory (GCLM), GCLM (gene 2730); test: LTEA_HepaRG_GCLM: Life Technologies and Expression Analysis (LTEA) Assay for Glutamate-cysteine ligase regulatory (GCLM) using HepaRG (AID 2283500)
Summary of the method: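 Endpoint is GCLM transcript level by qRT-PCR, normalized to three housekeeping genes, after 48 h chemical exposure of human HepaRG cells (0.5% DMSO vehicle, top 100 uM, half-log dilutions). Fitting was bidirectional relative to DMSO.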

[8] = read-out: Glutathione S-transferase M3 (GSTM3), GSTM3 (gene 2947); test: LTEA_HepaRG_GSTM3: Life Technologies and Expression Analysis (LTEA) Assay for Glutathione S-transferase M3 (GSTM3) using HepaRG (AID 2283501)
Summary of the method: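 HepaRG, plated 48 h, then serum-free induction medium; test chemical 48 h, duplicate; 100 uM top, half-log x8, 0.5% DMSO. Read-out: GSTM3 mRNA (TaqMan qRT-PCR, Fluidigm array). Bidirectional fit vs DMSO.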

[9] = read-out: Heat shock 70 kDa protein 1 (HSPA1A), gene 3303; test: LTEA_HepaRG_HSPA1A: Life Technologies and Expression Analysis (LTEA) Assay for Heat shock 70 kDa protein 1 (HSPA1A) using HepaRG (AID 2283502)
Summary of the method: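 Cells were plated and cultured for 48 h, then switched to serum-free induction medium. Chemicals were added at eight half-log concentrations up to 100 uM for 48 h. RNA was then isolated and HSPA1A measured by qRT-PCR with bidirectional curve fitting against DMSO.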

Measured: AC50

CC1(C)C(=O)N(Cl)C(=O)N1Cl
inactive: CYP3A5 (gene 1577) | [1] | [2] | [3] | [4] | [5] | [6] | [7] | [8] | [9]

CCn1nc(C)c2c1C(=O)NCC(c1ccc(O)cc1)=N2
inactive: CYP3A5 (gene 1577) | [1] | [3] | [4] | [5] | [6] | [7] | [8] | [9]

c1ccc2c(c1)-c1cccc3c1c-2cc1ccccc13
active: CYP3A5 (gene 1577) 5.37 µM | [1] 19.1 µM | [2] 29.1 µM | [3] 15.6 µM | [4] 17.9 µM | [6] 14 µM | [9] 18.5 µM
inactive: [5] | [7]

Cc1ncc([C@@H](CCCCCCc2ccc3c(n2)NCCC3)CC(=O)O)cn1
inactive: CYP3A5 (gene 1577) | [1] | [2] | [3] | [4] | [5] | [6] | [7] | [8] | [9]

NNC(=O)c1ccncc1
inactive: CYP3A5 (gene 1577) | [1] | [2] | [3] | [4] | [5] | [6] | [7] | [8] | [9]

c1ccc(C(O[C@@H]2CCCN(CCc3ccc4c(c3)OCO4)C2)c2ccccc2)cc1
inactive: [5] | [7]
active: CYP3A5 (gene 1577) 81.9 µM | [1] 79.1 µM | [3] 83.6 µM | [4] 79.1 µM | [6] 75.3 µM | [8] 90.3 µM | [9] 80.4 µM

CCCc1ccccc1
inactive: CYP3A5 (gene 1577) | [1] | [2] | [3] | [4] | [5] | [6] | [7] | [8] | [9]

OC(CCl)CCl
inactive: CYP3A5 (gene 1577) | [1] | [3] | [4] | [5] | [6] | [7] | [8] | [9]

CCCCCCOC(=O)CC(CC(=O)OCCCCCC)(OC(=O)CCC)C(=O)OCCCCCC
inactive: CYP3A5 (gene 1577) | [1] | [2] | [3] | [4] | [5] | [6] | [7] | [8] | [9]

OC[C@H]1O[C@@H]2O[C@H]3[C@H](O)[C@@H](O)[C@@H](O[C@H]4[C@H](O)[C@@H](O)[C@@H](O[C@H]5[C@H](O)[C@@H](O)[C@@H](O[C@H]6[C@H](O)[C@@H](O)[C@@H](O[C@H]7[C@H](O)[C@@H](O)[C@@H](O[C@H]1[C@H](O)[C@H]2O)O[C@@H]7CO)O[C@@H]6CO)O[C@@H]5CO)O[C@@H]4CO)O[C@@H]3CO
inactive: CYP3A5 (gene 1577) | [1] | [2] | [3] | [4] | [5] | [6] | [7] | [8] | [9]

O=S(=O)(O)c1ccc(N=Nc2c(O)ccc3cc(S(=O)(=O)O)ccc23)cc1
inactive: CYP3A5 (gene 1577) | [1] | [3] | [4] | [5] | [6] | [7] | [8] | [9]

CC(C)C(=O)Nc1ccc([N+](=O)[O-])c(C(F)(F)F)c1
inactive: CYP3A5 (gene 1577) | [5] | [9]
active: [1] 37.9 µM | [2] 41.7 µM | [3] 67.6 µM | [4] 65.8 µM | [6] 85.6 µM | [7] 50 µM | [8] 50 µM

OCCOCCOCCO
inactive: CYP3A5 (gene 1577) | [1] | [2] | [3] | [4] | [5] | [6] | [7] | [8] | [9]

C[C@@H](Oc1ccc(CNC(=O)c2cccnc2Oc2ccc3c(c2)OCO3)c(F)c1)C(=O)O
active: [1] 50 µM | [2] 28.6 µM
inactive: CYP3A5 (gene 1577) | [3] | [4] | [5] | [7] | [8] | [9]

COc1cc2c(c(OC)c1OC)-c1ccc(OC)c(=O)cc1[C@@H](NC(C)=O)CC2
inactive: [7] | [8] | [9]
active: CYP3A5 (gene 1577) 0.0995 µM | [1] 0.106 µM | [2] 0.108 µM | [3] 0.095 µM | [4] 0.107 µM | [5] 0.0881 µM | [6] 0.0846 µM

CC[C@H](C)C(=O)O[C@H]1C[C@H](O)C=C2C=C[C@H](C)[C@H](CC[C@@H](O)C[C@@H](O)CC(=O)O)[C@H]21
active: [1] 3.68 µM
inactive: CYP3A5 (gene 1577) | [2] | [3] | [4] | [5] | [6] | [7] | [8] | [9]

CCOC(N)=O
inactive: CYP3A5 (gene 1577) | [1] | [2] | [3] | [4] | [5] | [6] | [7] | [8] | [9]
